Laboratory results from PubChem BioAssay AID651636 (Sanford-Burnham Center for Chemical Genomics, 2012).
About 3,000 (0.83%) of roughly 360,000 compounds were called active. What follows is part of a selection rich in actives, with near analogues and random picks from the rest. Values without a mark were called inactive. Cut-off read from the data, not from the text of the source: active = inhibition above about 38%; inactive = the rest.

biological target: G-protein coupled receptor 183 (Homo sapiens) (UniProt P32249); assay: EBI2 receptor antagonists, beta-arrestin recruitment, primary screen, cell-based, luminescence, 7a,25-OHC stimulation, uHTS (AID 651636); details: 7a,25-OHC stimulated, at 5 µM, active compounds read high;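 note: enzyme fragment complementation signal reports receptor beta-arrestin coupling in cells; 0% = agonist plus DMSO wells and 100% = wells without agonist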
Sequence (P32249 whole entry, looked up, the tested form may be a part): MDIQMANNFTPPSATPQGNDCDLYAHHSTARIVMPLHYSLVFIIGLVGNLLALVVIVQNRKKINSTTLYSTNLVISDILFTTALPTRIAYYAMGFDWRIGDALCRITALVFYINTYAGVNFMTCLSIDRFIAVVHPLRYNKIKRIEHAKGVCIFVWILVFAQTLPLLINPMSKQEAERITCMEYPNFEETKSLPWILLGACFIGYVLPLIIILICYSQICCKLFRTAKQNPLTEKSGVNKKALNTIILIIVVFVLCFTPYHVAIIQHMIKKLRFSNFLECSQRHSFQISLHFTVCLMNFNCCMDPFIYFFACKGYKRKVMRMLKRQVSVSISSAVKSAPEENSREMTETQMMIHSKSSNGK

Compound | inhibition
Cc1ccc(S(=O)(=O)NCC(=O)N(CC(=O)NC2CCCCC2)Cc2ccco2)cc1 | -11.2%
COC(=O)C[C@H]1C=C[C@@H](NS(=O)(=O)c2ccc(C)cc2)[C@@H](CO)O1 | -0.992%
O=C(CSc1ccccn1)N1CCN(S(=O)(=O)c2ccc(Cl)cc2)CC1 | 1.72%
COc1ccccc1N1CCN(C(=O)c2cc(=O)c3cc(C)cc(C)c3o2)CC1 | 72.9% (active)
CCOP(=O)(OCC)C(Cc1ccccc1)N=C(c1ccccc1)c1ccccc1 (stereo not given) | 23.7%
CC(=O)c1ccc(NC(=S)N(Cc2ccccc2)C(C)C2CC2)cc1 (stereo not given) | -3.28%
CCCCCN1CC(O)=C(c2nc(-c3ccc(Cl)cc3)cs2)C1=N | -3.67%
CS(=O)(=O)N1CCN(C(=O)CSc2ccccc2)CC1 | 4.92%
NC(=O)C1(N2CCCCC2)CCN(C(=O)c2ccc(C#Cc3ccccc3)o2)CC1 | -2.84%
Cc1ccc(S(=O)(=O)NCCSC(C)(C)C)cc1 | -0.527%
COC(=O)c1ccc(NC(=O)c2cc3c(CO)cnc(C)c3oc2=Nc2cccc(C(N)=O)c2)cc1 | 12.4%
COC1=C/C(=C/c2c(N)n3nc(CC(=O)N4CCOCC4)sc3nc2=O)C=CC1=O | -0.898%
COc1cccc(NC(=O)CC2C(=O)NCCN2C(=S)Nc2ccc(F)cc2)c1 (stereo not given) | 9.02%
COc1ccc([N+](=O)[O-])cc1NC(=O)CC1SC(=Nc2cccc(C)c2C)N(/N=C(\C)c2ccc(C)cc2)C1=O (stereo not given) | 3.23%
CCOc1ccccc1N1CCN(C(=O)c2ccc3[nH]c(C)c(C)c3c2)CC1 | 18.2%
C=CCOc1ccc(/C=C/C(=O)OCC(=O)NC(C)c2ccc(F)cc2)cc1 (stereo not given) | 29.1%
C/C(=N/NC(=O)c1ccc(Br)o1)c1ccc(C)o1 | -2.5%
CCc1ccccc1NC(=S)Nc1cc(OC)c(NC(=O)C(C)C)cc1OC | -4.78%
CCn1c(SCC(=O)NNC(=O)c2ccc(OC)cc2)nnc1C(C)C | 12.9%
Cc1ccc(OCC(=O)N2CCN(C(=O)c3cccnc3)CC2)cc1 | 50.4% (active)
COc1ccc(N2CCN(Cc3ccc(Br)s3)CC2)cc1 | -1.05%
O=C(COc1ccccc1)Nc1ccc(N2CCN(C(=O)c3cccs3)CC2)cc1 | 3.87%
CC[C@@H]1Cc2cc(O)ccc2C2=C1c1ccc(O)cc1C[C@H]2CC | 49.4% (active)

Compound | inhibition
FC(F)(F)c1cccc(-c2nc3ccccc3n2C(c2ccccc2)c2nc3ccccc3[nH]2)c1 (stereo not given) | 8.62%
Cc1ccc(-n2ncc3c2ncn2nc(-c4ccco4)nc32)c(C)c1 | -1.3%
Nc1[nH][nH]c(=O)c1N=Nc1ccc2c(c1)OCO2 | -4.76%
O=C(NCc1ccc(Cl)cc1)c1cc2c(nc3sccn32)s1 | 12.5%
N#CC(=C1SC=CS1)c1nc(-c2ccccc2)cs1 | -66.2%
CCOc1ccc(S(=O)(=O)NCCC(=O)NCC2CCCO2)cc1 (stereo not given) | -4.42%
CCCc1cc(=O)[nH]c(SCC(=O)N2CCN(S(=O)(=O)c3ccc(C)cc3C)CC2)n1 | -2.8%
COCc1cc(C)n(CC(=O)NCC2CCCO2)c(=O)c1C#N (stereo not given) | 2.55%
O=C(Nc1cccc(S(=O)(=O)NC2=NCCC2)c1)C1CCCCC1 | -4.45%
Brc1ccc(/C=N/N2CCN(C3c4ccccc4-c4ccccc43)CC2)s1 | 6.47%
Cc1nc2ccc(C(=O)N3CCSCC3)cc2s1 | -12.2%
COC(=O)c1ccc(COC(=O)c2cnc(Cl)c(Cl)c2)cc1 | 4.66%
Cc1cccc(OCC(O)CN2CCN(S(=O)(=O)c3ccc(C)cc3C)CC2)c1 (stereo not given) | 54.6% (active)
Cc1ccc(SCCC(=O)NC(C(C)C)C(C)C)cc1 | 5.4%
O=C(CN1CCN(S(=O)(=O)c2ccc(Cl)s2)CC1)NCc1ccc(Cl)cc1 | 15.5%
Cc1cccc(NC(=O)CN2CCN(C(=O)C3CCN(C(=O)/C=C/c4ccccc4)CC3)CC2)c1C | 79.2% (active)
CC1CC(C)CN(CCCNC(=O)Cn2ncc3c([nH]c4ccccc43)c2=O)C1 (stereo not given) | 5.19%
N#Cc1ccc(C2=CC(=O)C[C@H](c3ccc(Cl)cc3)C2)cc1 | 80.3% (active)
COc1ccc(C(=O)/C=C/c2ccc(OC3CSC3)cc2)cc1 | 60.1% (active)
Cc1cccc(N2CCN(C(=O)c3cc4c(=O)[nH]c5ccccc5c4n3C)CC2)c1C | 88.2% (active)
ONC(=Nc1ccc(Cl)cc1)c1ccccc1Cl | -0.13%
COc1ccc(OCC(=O)N2CCN(C(=O)COc3ccccc3)CC2)cc1 | 50.8% (active)
Fc1ccc(N2CCN(Cc3cnc(Oc4ccc(Br)cc4)s3)CC2)cc1 | 46.4% (active)

Compound | inhibition
CC1=C(C(=O)N(C(C)C)C(C)C)CC(CC(=O)NCC2CCCCC2)C(=O)N1Cc1ccccc1 (stereo not given) | 3.31%
Cc1ccc(C(=O)c2coc3ccc(O)c(CN(C)C)c23)cc1 | -7.39%
CC(C)(C)c1cc(CN2CCN(CCC#N)CC2)cc(C(C)(C)C)c1O | 1.34%
COC(=O)[C@@]12C[C@@H](CC(=O)NCCCCc3ccccc3)C(=O)N(Cc3ccccc3)C1=CCC(C)(C)C2 | 17.4%
COC(=O)CNC(=O)C(CCSC)NC(C)=O (stereo not given) | 5.29%
O=C(/C=C/c1cn(-c2ccccc2)nc1-c1ccc2c(c1)OCCO2)NCCCN1CCOCC1 | 3.63%
CCOC(=O)N1CCN(C(=O)COC(=O)c2cccc(S(C)(=O)=O)c2)CC1 | -8.93%
Cc1nnc(SC(C)C(=O)c2c[nH]c3ccccc23)n1C1CC1 (stereo not given) | -6.27%
CCOC(=O)c1cc(-c2nnc(-c3cc(OC)c(OC)c(OC)c3)o2)c(C)nc1C | -9%
COc1cccc(NC(=O)CS(=O)(=O)c2cn(CC(=O)N3CCOCC3)c3ccccc23)c1 | 3.35%
CCCn1c(NC(=O)C23CC4CC(CC(O)(C4)C2)C3)nc2ccccc21 | -9.2%
COc1cccc(-c2ccc(SCC(=O)N3CCN(c4ccccc4)CC3)nn2)c1 | 11.8%
Cc1ccc(NC(=O)C2CC(=O)N(c3ccc4c(c3)OCCO4)C2)cc1S(=O)(=O)N1CCCCCC1 (stereo not given) | 14.6%
CCCn1nc(C(=O)N2CCCc3ccccc32)c2ccccc2c1=O | 14.1%
Cc1cccc(NC(=O)c2nc(S(=O)(=O)Cc3ccccc3)ncc2Cl)c1 | 66% (active)
COc1ccc(-n2c(Cc3cccn3C)nnc2SCC(=O)Nc2cc(C)cc(C)c2)cc1 | 49.5% (active)
O=C(NCCNc1ccc([N+](=O)[O-])cc1Cl)c1ccccc1F | -4.29%
CCN(CC)c1ccc(/C=N/Nc2nc(C)cc(C)n2)c(O)c1 | 42.4% (active)
CC(=O)c1nn(-c2ccc(C)cc2)cc1C(=O)c1cccc(Br)c1 | 46.1% (active)
O=C(c1ccc(Cl)nc1)N1CCN(S(=O)(=O)c2ccc3c(c2)OCCO3)CC1 | 17.6%
CCc1nccn1S(=O)(=O)c1cccc([N+](=O)[O-])c1 | 2.08%
Cc1cc(C)c2c(=O)n3c(nc2c1)C(CC(C)C)NC(=O)c1cc2ccccc2cc1-3 (stereo not given) | 77.3% (active)
CC1(Cc2cccc(C#N)c2)C(=O)Nc2ccc(-c3cccc(C(F)(F)F)c3)cc21 (stereo not given) | 17.2%

Compound | inhibition
COc1ccccc1N1CCN(C(=O)C(=O)N/N=C/c2ccccc2F)CC1 | 2.46%
CCN(CC)c1ccc(S(=O)(=O)N2CCCCC2)cc1NC(=O)C1=COCCO1 | 1.67%
Cc1cc(C)cc(NC(=O)COc2coc(CN3CCN(c4ccccc4)CC3)cc2=O)c1 | -4.06%
CC(C)CC1(C)NC(=O)N(CC(=O)Nc2ccc3c(c2)OCCO3)C1=O (stereo not given) | 10.5%
Cc1nc(C(F)(F)F)ccc1C(=O)N1CCC1(C)C(=O)NS(=O)(=O)c1ccc(F)cc1F (stereo not given) | 3.24%
CC1(C(=O)NCc2ccccc2)CSCC(=O)N1CCCn1ccnc1 (stereo not given) | 4.35%
O=C(NCc1ccccc1)C1CCCN(S(=O)(=O)c2cccs2)C1 (stereo not given) | -3.94%
O=C(COc1ccc2ccccc2c1)N1CCN(C(=O)c2cccs2)CC1 | 79.7% (active)
COc1ccccc1C(=O)N1C(CC(=O)Nc2ccccc2C)C(=O)NC2CCCCC21 (stereo not given) | 3.5%
COc1cccc(-c2cc(C(=O)N3CCN(c4ccccc4OC)CC3)no2)c1 | 56.8% (active)
Cc1nnnn1/C(=C\c1ccccc1)C(=O)OCC(=O)N1CC2(C)CC1CC(C)(C)C2 (stereo not given) | 31.6%
C=CC[C@H](CC(=O)N(CCO)Cc1ccccc1)C(=O)N[C@@H](COC(=O)[C@@H](CC=C)Cc1ccc(F)cc1)Cc1ccccc1 | 27%
O=C(COc1ccc(Cl)cc1[N+](=O)[O-])N1CCCCC1 | 5.52%
CC(=O)Nc1ccc(SCC(=O)Nc2ccccc2Oc2ccccc2)cc1 | 6.4%
CCOc1nc(-c2ccc(OC)cc2)ccc1-c1noc(-c2cc(OC)c(OC)c(OC)c2)n1 | 49.3% (active)
Cc1ccc(S(=O)(=O)N2[C@@H](c3cccc4ccccc34)C(C(=O)O)=C[C@H]2C(C)(C)C)cc1 | -1.04%
CC(=O)CCS(=O)(=O)c1ccc(C)c(C)c1 | -7.62%
CC(Sc1ccccc1F)C(=O)Nc1cccc(S(=O)(=O)N2CCOCC2)c1 (stereo not given) | 7.64%
CC1(C)Oc2ccc(C(=O)N3CCOCC3)cc2N(CC(=O)Nc2ccccc2)C1=O | 1.64%
CCCc1ccc(OCC(O)CN2CCN(C(=O)OCC)CC2)cc1 (stereo not given) | 22.6%
O=C(NCc1ccc(F)cc1)C1CCN(C(=O)Nc2ccc(F)cc2)CC1 | 16%
